Most compounds without a hit are left out; they make up all but 21% or so of the library.
TDP1 cell noCPT = qHTS for Inhibitors of human tyrosyl-DNA phosphodiesterase 1 (TDP1): qHTS in cells in absence of CPT; hit rate 15% among 420,000; DT40 Tdp1-/- hTDP1 cells, no CPT, ATP luminescence, 48 h; Potency, µM (top dose mostly 46.2 µM), for the others: at the top dose activity change, negative = growth inhibition, hits mostly inhibitors; also: potency is read from the fitted curve at half-maximal effect; nearly all actives have a fitted effect of over 55% in size
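Growth of hTDP1-complemented DT40 Tdp1-knockout cells is measured by ATP luminescence after at least 48 hr compound exposure at 37 °C, with DMSO substituting for the 20 nM CPT used in the parallel screen.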
IL-1B inflam inh = inflammasome signaling inhibition, IL-1 beta readout; activity change, % at 57.5 µM; AID 743279; THP-1 LPS/ATP IL-1B secretion, AlphaLISA, 16 h; stronger effect = lower value; hit rate 4.7% among 360,000; in the data active = activity change below about -50%; inconclusive = mostly about -30% to -49%
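THP-1 cells pretreated 1 hr with compounds (up to 57.5 uM final), then stimulated with LPS (250 ng/mL final) plus ATP (1.25 mM final); secreted IL-1B measured by AlphaLISA after 16 hr, decreased signal indicating inhibition.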
Gal4-VP16 FLuc = counter-screen for ROR gamma inhibitors: Gal4-VP16 reporter; Drosophila S2 Gal4-VP16 UAS-luciferase, luminescence, 20 h; Potency, µM (top dose mostly 53.6 µM), for inactives: at the top dose activity, negative = inhibition, most hits filed as inhibitors; hit rate 3.5% among 310,000; AID 2546;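 also: Gal4-VP16 expression switched on by copper sulfate through the metallothionein promoter; potency is read from the fitted curve at half-maximal effect; nearly all actives have a fitted effect of over 50% in size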
RORg inh = inhibitors of mouse ROR gamma transcriptional activity | hit rate 5.4% among 310,000 | Drosophila S2 Gal4-RORgamma UAS-luciferase reporter, 20 h | Potency, µM (titrated, usually from 53.6 µM), for inactives: at the top dose activity change, negative = inhibition, hits mostly inhibitors | P51450 | AID 2551; also: potency is read from the fitted curve at half-maximal effect; nearly all actives have a fitted effect of over 60% in size
Target sequence (P51450 whole entry, looked up, the tested form may be a part): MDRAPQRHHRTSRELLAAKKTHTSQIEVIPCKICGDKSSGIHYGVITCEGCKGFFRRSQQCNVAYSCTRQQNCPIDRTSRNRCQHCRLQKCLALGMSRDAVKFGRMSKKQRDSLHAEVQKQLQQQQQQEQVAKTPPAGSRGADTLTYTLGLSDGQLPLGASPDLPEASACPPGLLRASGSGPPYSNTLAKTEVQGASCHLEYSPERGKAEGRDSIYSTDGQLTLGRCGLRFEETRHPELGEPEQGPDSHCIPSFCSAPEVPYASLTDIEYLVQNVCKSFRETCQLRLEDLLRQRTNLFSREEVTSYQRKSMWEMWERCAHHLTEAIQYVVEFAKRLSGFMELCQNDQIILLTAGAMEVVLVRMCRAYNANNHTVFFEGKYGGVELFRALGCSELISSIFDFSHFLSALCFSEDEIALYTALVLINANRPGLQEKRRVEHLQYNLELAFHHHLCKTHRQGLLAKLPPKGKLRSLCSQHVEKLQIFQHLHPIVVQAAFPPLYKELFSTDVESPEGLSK
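In this cell-based reporter format, copper sulfate (700 uM final) drives Gal4–ROR gamma fusion expression from a metallothionein promoter in Drosophila Schneider cells; compounds preincubated 1 hr, reporter read after 20 hr at ambient temperature.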
ELG1 DNA repair = ELG1-dependent DNA repair inhibition; hit rate 2.3% among 330,000; HEK293T ELG1-luciferase reporter, luminescence, 16 h; DNA damage induced by 5-fluorouridine; Potency, µM (top dose mostly 46.1 µM), without a hit: at the highest dose activity change, negative = inhibition, usual class: inhibitors; also: potency is read from the fitted curve at half-maximal effect; nearly all actives have a fitted effect of over 55% in size
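DMSO vehicle served as the neutral condition. Each well held 2,000 cells given 5-fluorouridine plus compound; after 16 hr at 37 °C/5% CO2, ONE-Glo was added and luciferase measured 30 min later.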
TDP1 cell CPT = growth inhibition of DT40 Tdp1-/-;hTDP1 cells with camptothecin (screen for TDP1 inhibitors); Potency, µM (series often up to 46.2 µM), without a hit: at the highest dose activity change, negative = growth inhibition, usual class: inhibitors; AID 686979; hit rate 12% among 420,000; chicken DT40 Tdp1-/-;hTDP1 cells + 20 nM CPT, ATP luminescence, 48 h; also: potency is read from the fitted curve at half-maximal effect; nearly all actives have a fitted effect of over 55% in size
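Chicken DT40 Tdp1-/- cells complemented with human TDP1, 400 cells/well, exposed to compounds plus 20 nM camptothecin for at least 48 h at 37 C; viability read as ATP content by CellTiter-Glo luminescence.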
Numbers without * were called inactive; [ ] = dose if it differs, or a comment. Unless noted, calls follow the shape of the dose curve; as a rule, active = well fitted curve in the direction sought with a large enough effect; inconclusive = small, poorly fitted or top-dose-only effect, or another doubt; inactive = no such curve, though single readings can be large; an effect the other way counts as inactive or inconclusive. % is scaled to controls: 0 for no effect and ±100 for the full control effect.

How did CCOC(=O)c1ccc(NC(=O)CC2C(=O)N(c3cccc(OC)c3)C(=O)N2Cc2cccnc2)cc1 (stereo unspecified) do in these assays?
TDP1 cell noCPT: 20.6µM*; TDP1 cell CPT: 13µM*

What do the screens show for `CCCCC(C)n1[nH]c(=O)c2c(C)cc(C)nc21` (stereo unspecified)?
TDP1 cell noCPT: -6.0%; IL-1B inflam inh: 43.9; Gal4-VP16 FLuc: -3.5%; RORg inh: 12.6%; ELG1 DNA repair: inconclusive; TDP1 cell CPT: 1.3%

What do the screens show for `Cc1cccc(/C=N/NC(=O)Cc2ccc(Cl)cc2)c1O`?
TDP1 cell noCPT: inconclusive; IL-1B inflam inh: 98.3; Gal4-VP16 FLuc: 1µM*; RORg inh: 1.12µM*; ELG1 DNA repair: inconclusive; TDP1 cell CPT: 18.4µM*

Results for C=CCn1c(-c2cccnc2Cl)nc2cc(Cl)c(Cl)cc21 ?
TDP1 cell noCPT: inconclusive; IL-1B inflam inh: -2.0; Gal4-VP16 FLuc: 3.1%; RORg inh: 2.4%; ELG1 DNA repair: inconclusive; TDP1 cell CPT: 18.4µM*

Results for CN(C)CCNC(=O)CN1C(=O)COc2ccc(C(C)(C)C)cc21 ?
TDP1 cell noCPT: -2.9%; IL-1B inflam inh: -21.1; Gal4-VP16 FLuc: -4.2%; RORg inh: -10.7%; ELG1 DNA repair: 10.2%; TDP1 cell CPT: -1.1%

How did CCOC(=O)[C@]12CCCC=C1N(Cc1cccc3ccccc13)C(=O)[C@H](CC(=O)N1CCCC1)C2 do in these assays?
TDP1 cell noCPT: 20.6µM*; IL-1B inflam inh: -19.0; TDP1 cell CPT: inconclusive

What do the screens show for `CC(=O)C(=O)O`?
Gal4-VP16 FLuc: 5.4%; RORg inh: 28.2%

How did CCOc1ccc(N/C(SCc2cccc([N+](=O)[O-])c2)=C(/C#N)C(N)=O)cc1 do in these assays?
TDP1 cell noCPT: 20.6µM*; IL-1B inflam inh: -73.4*; Gal4-VP16 FLuc: -7.6%; RORg inh: -1.6%; ELG1 DNA repair: 2.4%; TDP1 cell CPT: inconclusive

How did Cc1ccc(N(C)S(=O)(=O)c2cccc(C(=O)N(C)Cc3cnn(-c4ccccc4)c3)c2)cc1 do in these assays?
TDP1 cell noCPT: inconclusive; IL-1B inflam inh: -80.9*; ELG1 DNA repair: 16.4µM*; TDP1 cell CPT: inconclusive

What do the screens show for `CCOc1ccc2oc(C(=O)NC3CCN(Cc4ccccc4)CC3)c(C)c2c1`?
TDP1 cell noCPT: 5.17µM*; IL-1B inflam inh: -63.6*; Gal4-VP16 FLuc: 5.9%; RORg inh: -1.1%; ELG1 DNA repair: inconclusive; TDP1 cell CPT: 3.66µM*

How did Cc1cc(C)c(NC(=O)CCN2C(=O)c3ccccc3Sc3ncccc32)c(C)c1 do in these assays?
TDP1 cell noCPT: 20.6µM*; TDP1 cell CPT: inconclusive

What do the screens show for `CCCCCn1c(=O)[nH]c2cc(C(=O)N3CCN(CC)CC3)ccc2c1=O`?
TDP1 cell noCPT: -22.7%; IL-1B inflam inh: 15.2; Gal4-VP16 FLuc: 1.4%; RORg inh: -15.4%; ELG1 DNA repair: -5.7%; TDP1 cell CPT: -26.5%

Results for CCCCCn1c(=O)[nH]c2cc(C(=O)N3CCN(c4cccc(OC)c4)CC3)ccc2c1=O ?
TDP1 cell noCPT: 14.6µM*; TDP1 cell CPT: 23.1µM*

Results for CC1=C[C@@H](O)CC(C)(C)[C@@H]1/C=C/C(C)=C/C=C/C(C)=C/C=C/C=C(C)/C=C/C=C(C)/C=C/C1=C(C)C[C@H](O)CC1(C)C ?
Gal4-VP16 FLuc: -19.6%; RORg inh: -9.5%

Results for COc1ccc(/C=N/NC(=O)c2ccco2)cc1OCc1ccccc1 ?
TDP1 cell noCPT: inconclusive; IL-1B inflam inh: 18.7; Gal4-VP16 FLuc: 5.1%; RORg inh: -3.1%; ELG1 DNA repair: -12.7%; TDP1 cell CPT: -27.8%

Bioassay records as filed in PubChem BioAssay.
